# pPAFAH inh – pPAFAH enzyme inhibitors, primary screen, biochemical, fluorescence polarization, human; Platelet-activating factor acetylhydrolase (Homo sapiens), Q13093; recombinant pPAFAH, FP-rhodamine probe fluorescence polarization; inhibition, % at 3.39 µM; 1.5% of 330,000 active;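 active = inhibition above the mean inhibition across the screen plus 3 SD, cut at about 25% in these data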;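 also: inhibitors block binding of the rhodamine activity-based probe so polarization drops; 0% = enzyme with DMSO and 100% = wells lacking pPAFAH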
# PAFAH1B3 FP inh – PAFAH1B3 enzyme inhibitors, primary screen, biochemical, fluorescence polarization, human; inhibition, % at 3.39 µM; 0.28% of 340,000 active; Platelet-activating factor acetylhydrolase IB subunit alpha1 (Homo sapiens), Q15102; recombinant PAFAH1B3, FP-rhodamine probe; AID 492972, 2010;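 active = inhibition above the screen-wide average of all tested compounds plus 3 SD, cut at about 25% in these data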;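 also: 0% = enzyme with DMSO only and 100% = wells lacking PAFAH1B3 protein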
# Target sequence (Q15102 whole entry, looked up): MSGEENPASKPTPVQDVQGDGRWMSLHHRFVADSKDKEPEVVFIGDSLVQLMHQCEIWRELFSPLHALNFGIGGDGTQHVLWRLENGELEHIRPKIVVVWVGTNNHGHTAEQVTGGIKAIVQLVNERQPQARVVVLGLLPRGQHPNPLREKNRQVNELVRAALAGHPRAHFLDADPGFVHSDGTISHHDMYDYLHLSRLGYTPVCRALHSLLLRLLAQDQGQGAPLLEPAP
# PAFAH2 inh – PAFAH2 enzyme inhibitors, primary screen, biochemical, fluorescence polarization, human | 0.99% of 340,000 active | recombinant PAFAH2, FP-rhodamine activity probe | Platelet-activating factor acetylhydrolase 2, cytoplasmic (Homo sapiens), Q99487 | inhibition, % at 3.39 µM;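 active = inhibition above the mean over all tested compounds plus 3 SD, cut at about 30% in these data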;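 also: inhibitors block probe labeling of enzyme so polarization drops; 0% = enzyme with DMSO and 100% = wells lacking PAFAH2 protein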
# PAFAH1B2 FP inh – PAFAH1B2 enzyme inhibitors, primary screen, biochemical, fluorescence polarization, human. Platelet-activating factor acetylhydrolase IB subunit alpha2 (Homo sapiens), P68402. recombinant PAFAH1B2, FP-rhodamine activity probe. inhibition, % at 3.39 µM. 1.2% of 340,000 active. AID 492953, 2010;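 active = inhibition above the mean of all tested compounds plus 3 SD, cut at about 24% in these data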;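 also: 0% = enzyme with DMSO and 100% = wells lacking PAFAH1B2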
# Target sequence (P68402 whole entry, looked up): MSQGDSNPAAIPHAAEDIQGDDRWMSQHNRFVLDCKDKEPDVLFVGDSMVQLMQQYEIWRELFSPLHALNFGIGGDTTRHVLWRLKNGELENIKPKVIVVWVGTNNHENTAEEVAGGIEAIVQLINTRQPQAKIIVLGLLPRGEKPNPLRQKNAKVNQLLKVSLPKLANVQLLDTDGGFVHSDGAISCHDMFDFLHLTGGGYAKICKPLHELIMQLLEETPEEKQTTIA
# HTRA1 inhibitor – HTRA1 serine protease inhibitors, primary screen, biochemical, fluorescence polarization, HTS | AID 504803, 2011 | 0.5% of 340,000 active | recombinant HTRA1, FP-rhodamine activity-based probe | inhibition, % at 5.96 µM; in the data active = inhibition above about 36%;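 also: 0% = enzyme with DMSO and 100% = wells lacking enzyme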
# DAGLB inh – DAGLB lipase inhibitors, primary screen, biochemical, fluorescence, HTS; 0.059% of 340,000 active; HEK293T DAGLB membrane lysate, EnzChek fluorogenic substrate; Diacylglycerol lipase-beta (Homo sapiens), Q8NCG7; inhibition, % at 5.17 µM; AID 504411, 2011; in the data active = inhibition above about 34%;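 also: 0% = enzyme with vehicle and 100% = wells lacking enzyme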
# PAFAH1B3 confirm – PAFAH1B3 enzyme inhibitors, confirmation, biochemical, fluorescence polarization, human; shares compounds with PAFAH1B3 FP inh; recombinant PAFAH1B3, FP-Rh activity-based probe; inhibition, % at 3.39 µM; 30% of 390 active;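 active = average inhibition over triplicate runs above the hit cutoff set in the earlier primary screen, cut at about 25% in these data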;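 also: 0% = enzyme with DMSO and 100% = wells lacking PAFAH1B3 protein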
# * = called active by the depositor; x = not tested or not shown. Sampled rows, rich in hits. Any-hit rate of the full collection: about 2.8%.
SMILES,pPAFAH inh,PAFAH1B3 FP inh,PAFAH2 inh,PAFAH1B2 FP inh,HTRA1 inhibitor,DAGLB inh,PAFAH1B3 confirm
CC1CN(C(=O)COC(=O)CSc2ccc([N+](=O)[O-])cc2)CC(C)O1 (stereo not given),x,7.0,-1.4,5.5,-3.5,-1.8,x
CC1=C/C(=C(\c2ccc(O)c(C)c2)c2ccccc2S(=O)(=O)O)C=CC1=O,5.0,5.2,1.8,6.6,-3.5,0.4,x
O=C(Cn1ncc(Cl)c(Cl)c1=O)N1CCc2ccccc21,x,27.6*,10.2,0.3,-2.6,1.7,21.9
CC(C)(C)c1nnc2sc(SCC(=O)c3ccc(Cl)cc3)nn2c1=O,1.3,26.8*,-2.4,8.1,-1.5,-3.1,14.3
O=S(=O)(c1ccccc1)c1ccc(N2CCCCCC2)cc1,5.8,9.6,8.5,6.1,-27.7,-2.6,x
OCC1OC(Oc2c(Br)cc(Br)cc2Br)C(O)C(O)C1O (stereo not given),x,-0.3,2.1,5.7,-1.7,9.1,x
CCOc1cc(C(=O)Nc2ccc(C(=O)NCCN(CC)CC)cc2)ccc1OCC(=O)N1CCOCC1,x,4.1,-0.2,-4.0,-4.5,-1.6,x
CN(O)/C=c1/ccc2c(n1)C(=O)C=CC=2,6.9,35.0*,11.3,7.9,0.1,-2.1,44.9*
CC(NC1=CC(=O)c2cccnc2C1=O)C(O)c1ccccc1 (stereo not given),x,56.3*,15.2,13.4,26.8,-1.4,42.6*
Nc1nc(NCc2ccco2)nn1-c1ccccc1,3.4,26.5*,5.4,7.2,1.1,1.4,7.5
Cc1ccccc1NS(=O)(=O)c1cc(C(=O)NCc2ccncc2)ccc1Cl,20.2,-1.2,1.5,-3.4,4.5,1.8,x
C=CCON/C(CCC)=C1\C(=O)C(C(=O)OC)C(C)(C)CC1=NC (stereo not given),4.0,5.9,5.7,0.3,0.9,2.2,x
CC(=O)c1c(C)oc2c1C(=O)c1ccccc1C2=O,0.4,27.6*,3.6,6.9,4.2,0.7,20.9
COc1cc2c(cc1OC)CN(C(=O)/C=C/c1cc(OC)c(OC)c(OC)c1)CC2,-4.0,29.8*,25.4,18.1,-1.2,-2.5,8.9
COc1ccccc1NS(=O)(=O)c1cccc(C(=O)NCC(c2ccc(F)cc2)N2CCOCC2)c1 (stereo not given),5.9,32.5*,-1.8,2.2,-2.5,1.6,8.6
Cc1cc(C)nc(NS(=O)(=O)c2ccc(CC(C)C)cc2)c1,0.5,-3.9,2.4,-1.3,-3.0,1.6,x
O=C(O)c1cc2ncc(CCO)cn2n1,-8.7,3.5,-0.1,10.1,2.9,-1.1,x
CC1(c2nnc(-c3ccncc3)o2)CC(c2ccc(F)cc2)=NO1 (stereo not given),0.1,26.2*,-32.4,6.2,8.8,-5.8,9.7
O=C1C(=O)c2c(ccc3ccccc23)-c2ccccc21,x,56.2*,29.3,11.4,-0.8,3.1,17.2
COc1ccc2[nH]c(C(=O)N/N=C/c3ccc(O)cc3O)cc2c1,x,48.2*,16.4,22.7,25.8,3.8,23.6
CCOC(=O)NN1C(=O)c2ccccc2NC1c1cccs1 (stereo not given),2.7,3.5,5.7,7.6,-5.6,-4.8,x
C(=Nn1cnnc1)c1ccc2c(c1)CCC2,x,x,x,x,6.0,-0.2,x
CC(C)C(NS(=O)(=O)c1ccc2c(c1)OCCCO2)C(=O)O (stereo not given),-2.0,4.3,7.6,6.2,4.0,2.6,x
Cn1c(=O)c2cc(NCc3ccccc3)nnc2n(C)c1=O,9.8,66.0*,16.7,11.7,14.1,-7.2,11.7
COC(=O)c1cc2c(n1S(=O)(=O)c1ccc(C)cc1)C(=O)C(=O)c1[nH]cc(C(=O)OCc3ccccc3)c1-2,x,38.8*,13.3,7.2,14.6,11.7,34.1*
SMILES,pPAFAH inh,PAFAH1B3 FP inh,PAFAH2 inh,PAFAH1B2 FP inh,HTRA1 inhibitor,DAGLB inh,PAFAH1B3 confirm
Brc1ccc(-c2csc(Nc3nc(-c4ccc(Br)cc4)cs3)n2)cc1,1.9,33.7*,16.3,16.7,-11.8,-2.0,21.6
Cc1ccc(C(C)C)c(OCc2ccc(C(=O)N/N=C/c3ccc(O)cc3O)cc2)c1,14.2,41.9*,-0.8,23.1,26.4,0.6,25.9*
CC(=O)c1sc(C(C)(C)C)cc1NC(=O)/C=C/C(=O)O,0.0,43.6*,11.6,5.8,0.8,4.2,35.1*
N#CCCN=C(NS(=O)(=O)c1ccccc1)c1ccccc1,3.6,5.2,6.4,1.8,-4.8,-3.9,x
O=C1ON=C(c2ccccc2)/C1=C/c1ccc(O)c(O)c1,7.3,29.3*,10.1,8.1,11.3,1.5,46.6*
O=C(CC1C(=O)NCCN1C(=O)c1ccc([N+](=O)[O-])cc1)Nc1ccc(F)cc1 (stereo not given),-1.9,5.2,3.0,2.7,1.2,0.3,x
COc1ccc(CCC(=O)OCc2csc(CC(=O)Nc3ccccc3C)n2)cc1,9.0,-3.9,7.2,2.7,-10.1,-0.3,x
Cn1ccc(C(=O)Nc2cccnc2Cl)n1,x,3.8,-0.9,-3.3,-0.7,-0.1,x
CN1CCN(S(=O)(=O)c2cccc(C(=O)NCc3ccc(Cl)cc3)c2)CC1,11.0,8.9,-1.6,2.6,-3.0,-2.5,x
O=C(Cn1c(=S)[nH]c2ccccc2c1=O)N1CCN(c2ccccc2)CC1,6.7,25.7*,-24.7,-13.9,-2.5,0.1,10.9
COc1cc(CCNC2=CC(=O)c3ncccc3C2=O)ccc1O,x,34.9*,13.3,11.0,10.7,-1.3,22.3
COc1cc(NS(=O)(=O)c2ccc(NC(=S)NC(=O)/C=C/c3ccco3)cc2)ncn1,x,29.5*,26.6,9.4,-4.7,4.3,16.8
Cc1ccc(S(=O)(=O)N2CCN(C(=O)c3ccco3)CC2)c(C)c1,-3.5,4.9,1.4,-1.8,3.5,-0.9,x
CCN(C[C@H]1N[C@@](C)(C(=O)OC)[C@H]2C(=O)N(C)C(=O)[C@@H]12)C(=O)Nc1ccc(C(F)(F)F)cc1,1.6,-4.7,13.1,1.9,6.2,0.4,x
Cc1cc(C)nc(NS(=O)(=O)c2ccc(NC(=O)c3snnc3C)cc2)n1,3.8,7.7,2.4,-2.5,-0.8,1.6,x
N#Cc1ccccc1NC(=S)NC(=O)c1cccs1,1.4,5.8,6.9,4.8,9.3,-0.3,x
O=C1OCCC1Sc1nnc(-c2ccc(F)cc2)n1Cc1ccccc1 (stereo not given),-0.4,3.7,-3.8,11.0,-3.9,-0.8,x
CCc1ccc(NC2=CC(=O)C(=O)c3ccccc32)cc1,x,58.6*,17.9,8.9,10.3,15.5,37.1*
Cc1ccc(C(=O)OC(C)CN2CCN(C)CC2)cc1 (stereo not given),-5.6,8.0,-13.1,-2.0,8.2,-1.0,x

# Assay outcomes (PubChem BioAssay)
